# In the library only some 6.8% were active in any assay of this set; here they are far more common.
# Fluor 339 460 – intrinsic fluorescence of library compounds, ex339/em460 – biochemical, MLSMR library, data from DPM-DC assay, artefact control, profiling panel; AID 709, 2007; fluorescence fold increase at 10 µM; compound autofluorescence, ex339/em460 nm, NADH buffer; stronger effect = higher value; 1 = no-compound wells, NADH background; 65,000 compounds, 5.5% hits;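 active = at 10 µM, mean starting fluorescence two-fold or more over control wells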;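 also: signal is the first read of a kinetic run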
# Abs 340nm – compound light absorbance at 340 nm, profiling panel, artefact control, biochemical, MLSMR library, data from PS, PMK, MK assays. compound absorbance at 340 nm, fold over control. 65,000 tested, under 10 active. AID 708, 2007. fold change at 10 µM;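 active = at 10 µM dose, initial 340 nm absorbance at least 2 fold that of control wells; inactive = change under 2 fold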;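 also: initial absorbance extrapolated from kinetic A340 decline of NADH oxidation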
# Spn DPM-DC inh – S. pneumoniae DPM-DC inhibitors, primary screen, biochemical, PK/LDH-coupled NADH fluorescence. 65,000 compounds, 0.49% hits. AID 556, 2006. calls only at 10 µM. purified DPM-DC. diphosphomevalonate decarboxylase (Streptococcus pneumoniae D39);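 active = the 320 compounds with the highest percent inhibition in the single-dose primary screen, excluding strongly autofluorescent ones, cut at about 32% in these data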;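 also: kinetic rate of NADH fluorescence loss reporting ADP formed by the decarboxylase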
# Spn PMK inh – S. pneumoniae PMK inhibitors, primary screen, biochemical, mevalonate pathway, pilot trial included. purified PMK, PK/LDH-coupled NADH absorbance 340 nm. AID 539, 2006. 65,000 compounds, 0.49% hits. phosphomevalonate kinase (Streptococcus pneumoniae D39). inhibition, % at 10 µM;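 active = top-ranked compounds by inhibition in the single 10 µM screen, taking a fixed number of the strongest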;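 also: 0% = full reaction with DMSO carrier and 100% = background rate without enzyme reaction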
# NADH coupling – inhibitors of PK/LDH coupling enzymes, profiling panel, artefact control, biochemical, MLSMR library. AID 774, 2007. coupled PK/LDH NADH assays, four targets. IC50, µM (doses to about 10 µM), without a hit: top-dose inhibition. 65,000 compounds, 0.02% hits;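 active = single-dose screening hits from any of four coupled enzyme assays that gave an IC50 when retested across doses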;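 also: the DPM-DC format reads NADH fluorescence rather than 340 nm absorbance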
# Spn MK inh – S. pneumoniae MK inhibitors, primary screen, biochemical, PK/LDH-coupled NADH absorbance. mevalonate kinase [Streptococcus pneumoniae D39]. purified MK, PK/LDH-coupled NADH absorbance 340 nm. inhibition, % at 10 µM. 65,000 compounds, 0.48% hits. AID 555, 2006;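 active = ranked among the strongest by inhibition in the single 10 µM screen, a fixed top-ranked set picked for dose follow-up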
# The depositor's hits bear a star; i = inactive; · = no result shown; + = active, no number; ! = not active in a repeat.
SMILES,Fluor 339 460,Abs 340nm,Spn DPM-DC inh,Spn PMK inh,NADH coupling,Spn MK inh
Cc1nc2c(C(=O)NCc3ccco3)cnn2c(C)c1Cc1ccc(F)cc1Cl,3.1*,1,i,7,6%,0
O=C1CSC(c2cn(-c3ccccc3)nc2-c2cccs2)N1CC1CCCO1 (configuration not stated),1,0.97,i,9,3%,0
O=C(O)Cn1c(-c2ccccc2)nc2ccccc21,1,1,i,15,8%,9
CN(C)c1ccc(/C=C/C(O)=C2/C(=O)N(C)C3(C)CC2c2ccccc2O3)cc1 (configuration not stated),1.2,1,i,1,2%,1
CC1=C(C#N)C(C)C2=C(CC(C)(C)CC2=O)N1 (configuration not stated),2.1*,1.1,·,0,4%,7
Cc1c2c(n3c(nc4ccccc43)c1C#N)N(Cc1ccccn1)CC2,4.9*,0.98,·,19,10%,0
CCCOC(=O)C1=C(C)NC2=C(C(=O)CCC2)C1c1cccc(OC)c1OC (configuration not stated),2.2*,1.1,·,0,3%,6
CCOC(=O)N1CCN(C(=O)c2cn(CC)c3cc(N4CCN(C)CC4)c(F)cc3c2=O)CC1,1.9,1,+,18,9%,5
CCOc1ccccc1NC(=O)CCC(=O)Nc1ccc2nc(N3CCN(C)CC3)cc(C)c2c1,3.8*,1.1,i,14,6%,0
COc1ccc2cc3cc(C(=O)NCCN4CCN(Cc5ccccc5)CC4)oc3nc2c1,5.2*,1.1,·,12,8%,3
Cc1cccn2c(=O)c3cc(C#N)c(=NC(=O)c4ccc5c(c4)OCO5)n(CC(C)C)c3nc12,2.5*,1,+,11,19%,11
COc1cc(OC)cc(-c2nc(-c3ccccc3)no2)c1,1.2,1,i,4,6%,10
CC(C)N1C(=O)CCC1C(=O)NC1CCCC1 (configuration not stated),1,0.99,i,24,8%,0
COc1ccc(CCNC(=O)CC2Nc3ccccc3NC2=O)cc1 (configuration not stated),2.1*,0.99,i,14,8%,5
Clc1c(-c2nnc3n2CCC3)sc2ccccc12,1.3,1.3,+,3,36%,8
CCCN(C(=O)c1ccccc1N)c1c(C)n(C)n(-c2ccccc2)c1=O,1.1,1,i,29*,10%,2
CCCOc1ccccc1C1C(C(=O)OC)=CN(C(C)C)C=C1C(=O)OC,3.9*,1.1,·,7,8%,9
O=C(NCc1nnc(SC/C=C/c2ccccc2)o1)c1ccco1,1.1,1,i,16,17%,34
Brc1cnn(-c2nc(N3CCOCC3)nc(N3CCOCC3)n2)c1,1.1,0.99,i,10,3%,0
COc1cccc(CNC(=O)c2ccccc2N)c1,3.9*,1,·,5,6%,7
Nc1c2c(nc3ccccc13)N(C1CCCCC1)CC2,2.3*,1.1,·,0,25%,49*
Cn1c(=O)c2c(nc(N3CCCCCC3)n2Cc2cccc3ccccc23)n(C)c1=O,1,1,i,0,4%,13
COc1ccc(OC)c(-c2nnc(-c3ccc(C)o3)o2)c1,3.9*,1.1,·,10,11%,12
C#CCSc1nc(-c2cccs2)ccc1C#N,1.9,1,i,14,2%,2
Cc1ccc(-n2c(=O)[nH]c3c(C(N)=O)nc(-c4ccc(C)o4)nc32)cc1,2.4*,1,i,15,8%,3
SMILES,Fluor 339 460,Abs 340nm,Spn DPM-DC inh,Spn PMK inh,NADH coupling,Spn MK inh
c1ccc2c(c1)oc1c(NCCCn3ccnc3)ncnc12,1.1,1.1,i,4,2%,2
O=C(Nc1c(-c2ccccc2)nc2sccn12)c1ccccc1,1.1,1,i,40*,18%,15
COc1ccc(-c2nc3cccc(C)n3c2NCc2ccco2)cc1OC,5.1*,1,·,2,9%,16
COc1ccc(-c2cn3cccnc3n2)cc1NC(=O)CC(C)C,5.2*,1.1,·,14,7%,0
COc1ccc(NC(=O)c2oc3ccccc3c2NC(=O)c2ccco2)cc1,1.2,1,i,7,1%,0
O=P1(Nn2cnnc2)C=C(c2ccccc2)OC(c2ccccc2)=C1,1,1,i,21,9%,7
CCNc1cc2oc(=O)c(CN3CCOCC3)c(C)c2cc1C,2.2*,1.1,·,13,7%,0
Cc1cc(NC(=O)CCCS(=O)(=O)c2nc(-c3cccs3)cc(C(F)(F)F)n2)no1,3.4*,1.2,·,13,8%,3
CCOC(=O)N1CCN(C(=O)CCSc2ccccc2)CC1,1.1,1,i,0,1%,4
COc1ccc(CN(C)CCc2ccccn2)cc1OC,1,1,i,18,9%,8
C[C@]12CC[C@@H]3c4ccc(OS(=O)(=O)O)cc4CC[C@H]3[C@@H]1CCC2=O,1.1,1,i,+,8%,6
c1ccc2c(c1)nc(Nc1ccc3c(c1)OCO3)c1nnnn12,1.2,1,i,8,3%,0
N#Cc1c(C(F)(F)F)cc(-c2ccco2)nc1SCc1ccccn1,2.1*,1,·,0,2%,4
CC(=O)c1c(C)cc(C)c(CSc2nc(C)cc(=O)[nH]2)c1C,1,1,i,7,5%,5
COc1cc(NC(=O)c2ccco2)c(OC)cc1NC(=O)c1cc(OC)c(OC)c(OC)c1,1.1,1.1,i,3,5%,5
Cc1ccc2nc3c(cc(C#N)c(=O)n3-c3nccs3)c(=O)n2c1,3.8*,1.1,·,9,9%,8
O=C(CSc1ccc2nnc(-c3ccc(F)cc3)n2n1)N1CCCCC1,1.8,1,i,9,3%,0
Cc1ccc(-c2c(C)c(-c3ccc(F)cc3)nc(N)c2C#N)o1,3*,1.1,i,11,6%,7
CCOC(=O)C1CCN(C(=O)Nc2ccc3oc(C)nc3c2)CC1,1.1,1,i,7,6%,10
O=C(CCNS(=O)(=O)c1cccs1)NCc1ccco1,1.1,1,i,3,3%,6
N#C/C(C(=O)c1ccccc1)=C1/SC=C(N)N1c1ccccc1,1.1,1.1,i,8,10%,12
CC(=O)c1c(C)n([O-])c2cc(C)ccc2[n+]1=O,1.1,1,i,0,6%,11
O=C(NCc1cccs1)c1cc2ccccc2o1,1.1,1,i,15,6%,3
